From PubChem BioAssay (EPA / NIEHS)
Calls of active or inactive are those of the source. Rule for the calls: active = hit-call score of the fitted dose curve at least 0.9, where 1 is the maximum; inactive = score below 0.9.

Columns and labels:
[1] = BSK_CASM3C_SRB: Viability Assessment in the BioMAP Diversity Plus: CASM3C Assay (AID 2283050); settings: primary human coronary artery smooth muscle cells;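 note: cells exposed to compound for 24 h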
[2] = read-out: Thrombomodulin, THBD (gene 7056); assay: BSK_CASM3C_Thrombomodulin: BioMAP Diversity Plus: CASM3C Assay for Thrombomodulin Biomarker Activity (AID 2283051); settings: primary human coronary artery smooth muscle cells; actives raise or lower the signal;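 note: thrombomodulin protein level measured by ELISA 24 h after dosing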
[3] = read-out: Tissue Factor, F3 (gene 2152); assay: BSK_CASM3C_TissueFactor: BioMAP Diversity Plus: CASM3C Assay for Tissue Factor Biomarker Activity (AID 2283052); settings: primary human coronary artery smooth muscle cells; actives raise or lower the signal;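 note: cell surface tissue factor protein level read by ELISA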
[4] = read-out: Interferon-gamma inducible Protein 10 (IP10), CXCL10 (gene 3627); assay: BSK_hDFCGF_IP10: BioMAP Diversity Plus: hDFCGF Assay for Interferon-gamma inducible Protein 10 (IP10) Biomarker Activity (AID 2283053); settings: primary human foreskin fibroblasts; actives raise or lower the signal
Procedure, shortened: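 Primary human foreskin fibroblasts exposed to chemicals for 24 h. IP-10 measured by ELISA; changes fitted bidirectionally against DMSO baseline.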

[5] = read-out: Urokinase-type plasminogen activator receptor (uPAR), PLAUR (gene 5329); assay: BSK_CASM3C_uPAR: BioMAP Diversity Plus: CASM3C Assay for Urokinase-type plasminogen activator receptor (uPAR) Biomarker Activity (AID 2283054); settings: primary human coronary artery smooth muscle cells; actives raise or lower the signal;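 note: cell-surface uPAR protein level quantified by ELISA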
[6] = read-out: Vascular cell adhesion molecule 1 (VCAM1), VCAM1 (gene 7412); assay: BSK_CASM3C_VCAM1: BioMAP Diversity Plus: CASM3C Assay for Vascular cell adhesion molecule 1 (VCAM1) Biomarker Activity (AID 2283055); settings: primary human coronary artery smooth muscle cells; actives raise or lower the signal;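 note: VCAM-1 protein level quantified by ELISA on the cells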
[7] = read-out: Collagen III, COL3A1 (gene 1281); assay: BSK_hDFCGF_CollagenIII: BioMAP Diversity Plus: hDFCGF Assay for Collagen III Biomarker Activity (AID 2283056); settings: primary human foreskin fibroblasts; actives raise or lower the signal
Procedure, shortened: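 ELISA read-out of collagen III from human skin fibroblast cultures sampled 24 h post-dosing. Values were derived by bidirectional fitting relative to the DMSO vehicle control.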

[8] = read-out: Epidermal growth factor receptor (EGFR), EGFR (gene 1956); assay: BSK_hDFCGF_EGFR: BioMAP Diversity Plus: hDFCGF Assay for Epidermal growth factor receptor (EGFR) Biomarker Activity (AID 2283057); settings: primary human foreskin fibroblasts; actives raise or lower the signal
Procedure, shortened: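 Primary human foreskin fibroblasts (hDFCGF system), sampled 24 h after dosing; EGFR quantified by ELISA. Bidirectional fit relative to DMSO baseline; SRB total-protein staining in parallel cultures for cytotoxicity.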

[9] = read-out: Interleukin-8 (IL8), CXCL8 (gene 3576); assay: BSK_hDFCGF_IL8: BioMAP Diversity Plus: hDFCGF Assay for Interleukin-8 (IL8) Biomarker Activity (AID 2283058); settings: primary human foreskin fibroblasts; actives raise or lower the signal
Procedure, shortened: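 Cells used are human skin primary fibroblasts. Chemical is added, cultures run 24 h, then IL-8 is quantified by ELISA, and gain or loss versus DMSO control is fitted in both directions.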

[10] = BSK_hDFCGF_Proliferation: Cell Proliferation Assessment in the BioMAP Diversity Plus: hDFCGF Assay (AID 2283059); settings: primary human foreskin fibroblasts;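 note: curves fitted for both rise and fall of signal versus DMSO baseline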
Procedure, shortened: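 Total protein read at 560 nm after 0.1% SRB staining of TCA-fixed human skin fibroblasts, […]. Activity is fitted in both directions relative to DMSO as baseline.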

[11] = read-out: Macrophage colony-stimulating factor (MCSF), CSF1 (gene 1435); assay: BSK_hDFCGF_MCSF: BioMAP Diversity Plus: hDFCGF Assay for Macrophage colony-stimulating factor (MCSF) Biomarker Activity (AID 2283060); settings: primary human foreskin fibroblasts; actives raise or lower the signal
Procedure, shortened: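 Primary human foreskin fibroblasts dosed with chemical; 24 h later, M-CSF quantified by ELISA; curves fitted in both directions vs DMSO negative control.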

[12] = BSK_hDFCGF_SRB: Viability Assessment in the BioMAP Diversity Plus: hDFCGF Assay (AID 2283061); settings: primary human foreskin fibroblasts;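 note: cells exposed to compound for 24 h before the read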
Procedure, shortened: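 Readout is SRB absorbance at 560 nm, reflecting total protein in parallel cultures of human foreskin fibroblasts harvested 24 h after chemical dosing. Activity was fitted bidirectionally relative to DMSO.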

[13] = read-out: TIMP metallopeptidase inhibitor 1 (TIMP1), TIMP1 (gene 7076); assay: BSK_hDFCGF_TIMP1: BioMAP Diversity Plus: hDFCGF Assay for TIMP metallopeptidase inhibitor 1 (TIMP1) Biomarker Activity (AID 2283062); settings: primary human foreskin fibroblasts; actives raise or lower the signal
Procedure, shortened: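 Human skin fibroblasts (primary), hDFCGF system; compound exposure 24 h; TIMP-1 by ELISA; bidirectional fit vs DMSO negative control; overt cytotoxicity by SRB in parallel wells.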

[14] = read-out: Monokine induced gamma interferon (MIG), CXCL9 (gene 4283); assay: BSK_hDFCGF_MIG: BioMAP Diversity Plus: hDFCGF Assay for Monokine induced gamma interferon (MIG) Biomarker Activity (AID 2283063); settings: primary human foreskin fibroblasts; actives raise or lower the signal
Procedure, shortened: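 Chemicals were added to primary human foreskin fibroblast cultures, which were sampled 24 h later. MIG levels were then quantified by ELISA and responses fitted in both directions relative to DMSO.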

[15] = read-out: Matrix Metallopeptidase 1 (MMP1), MMP1 (gene 4312); assay: BSK_hDFCGF_MMP1: BioMAP Diversity Plus: hDFCGF Assay for Matrix Metallopeptidase 1 (MMP1) Biomarker Activity (AID 2283064); settings: primary human foreskin fibroblasts; actives raise or lower the signal
Procedure, shortened: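 Primary human foreskin fibroblasts in the hDFCGF system were dosed with test chemical, and MMP1 was measured by ELISA 24 h later. Values come from bidirectional curve fitting against the DMSO baseline.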

[16] = read-out: Vascular cell adhesion molecule 1 (VCAM1), VCAM1 (gene 7412); assay: BSK_hDFCGF_VCAM1: BioMAP Diversity Plus: hDFCGF Assay for Vascular cell adhesion molecule 1 (VCAM1) Biomarker Activity (AID 2283065); settings: primary human foreskin fibroblasts; actives raise or lower the signal;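 for AC50: VCAM-1 protein level quantified by ELISA after 24 h chemical exposure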
Procedure, shortened: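 Human foreskin fibroblast primary cells, chemical exposure 24 h; VCAM-1 by ELISA; bidirectional fit, DMSO = negative control/baseline.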

[17] = read-out: Plasminogen activator inhibitor-1 (PAI1), SERPINE1 (gene 5054); assay: BSK_hDFCGF_PAI1: BioMAP Diversity Plus: hDFCGF Assay for Plasminogen activator inhibitor-1 (PAI1) Biomarker Activity (AID 2283066); settings: primary human foreskin fibroblasts; actives raise or lower the signal
Procedure, shortened: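 Human foreskin fibroblast primary cells, 24 h chemical exposure; PAI-1 measured by ELISA. Bidirectional fitting relative to DMSO; parallel cultures stained with SRB for total protein to flag overt cytotoxicity.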

[18] = read-out: Intercellular Adhesion Molecule 1 (ICAM1), ICAM1 (gene 3383); assay: BSK_KF3CT_ICAM1: BioMAP Diversity Plus: KF3CT Assay for Intercellular Adhesion Molecule 1 (ICAM1) Biomarker Activity (AID 2283067); settings: primary human keratinocytes with fibroblasts; actives raise or lower the signal
Procedure, shortened: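 ICAM-1 levels are measured by ELISA 24 h after dosing a primary human co-culture of keratinocytes and foreskin fibroblasts. Activity in either direction is fitted relative to DMSO vehicle.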

[19] = read-out: Interferon-gamma inducible Protein 10 (IP10), CXCL10 (gene 3627); assay: BSK_KF3CT_IP10: BioMAP Diversity Plus: KF3CT Assay for Interferon-gamma inducible Protein 10 (IP10) Biomarker Activity (AID 2283068); settings: primary human keratinocytes with fibroblasts; actives raise or lower the signal
Procedure, shortened: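 Human keratinocyte plus foreskin fibroblast primary co-culture exposed to test chemical for 24 h; IP-10 measured by ELISA. Concentration-response fitted bidirectionally against DMSO control as baseline.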

[20] = BSK_KF3CT_SRB: Viability Assessment in the BioMAP Diversity Plus: KF3CT Assay (AID 2283069); settings: primary human keratinocytes with fibroblasts;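 note: total protein by sulforhodamine B staining as a cytotoxicity measure; read 24 h after compound addition; fitted for both signal gain and loss against DMSO baseline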
Procedure, shortened: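 Human primary keratinocyte plus foreskin fibroblast co-culture exposed to chemicals for 24 h. Total protein measured by 0.1% sulforhodamine B staining after 10% TCA fixation, read at 560 nm; bidirectional fitting versus DMSO baseline.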

Measured: AC50

C=CN1CCCC1=O
inactive: all assays above

OCC(CO)(CO)CO
not listed: [4]
inactive: all other assays above

CCCCCCOC(=O)CC(CC(=O)OCCCCCC)(OC(=O)CCC)C(=O)OCCCCCC
inactive: all assays above

Cc1ccc(S(=O)(=O)NC(=O)NN2CCCCCC2)cc1
inactive: all assays above

CCCCCCCCCCCCCCO
active: [1] 30.2 µM | [2] 31.5 µM | [3] 31.5 µM | [4] 28.3 µM | [5] 33.3 µM | [6] 20 µM | [7] 11 µM | [9] 33.3 µM | [10] 12.2 µM | [11] 24.9 µM | [12] 30.2 µM | [14] 10.8 µM | [16] 20 µM | [17] 27 µM
inactive: [8] | [13] | [15] | [18] | [19] | [20]

COc1cc2c(c(OC)c1OC)-c1ccc(OC)c(=O)cc1[C@@H](NC(C)=O)CC2
active: [4] 4.08 µM | [6] 0.579 µM | [10] 1 µM | [15] 2.82 µM | [16] 2.32 µM
inactive: all other assays above

FC(F)C(F)(F)COCC1CO1 (stereo not drawn)
not listed: [4]
inactive: all other assays above

CCOc1ccc2[nH]cc(C(=O)NCc3ccccc3)c(=O)c2n1
active: [8] 3.97 µM
not listed: [4]
inactive: all other assays above

O=C(O)c1cccc(C[C@@H]2COc3ccc(OCc4nc5cc(F)ccc5s4)cc3[C@@H]2O)c1
active: [11] 13.8 µM
not listed: [4]
inactive: all other assays above

C[C@]12C=CC(=O)C=C1CC[C@H]1[C@@H]3C[C@@H](O)[C@](O)(C(=O)CO)[C@@]3(C)C[C@H](O)[C@@]12F
active: [2] 3.97 µM | [3] 0.149 µM | [10] 0.818 µM | [11] 0.58 µM | [15] 0.148 µM
inactive: all other assays above

CCN(CC)C(=S)SSC(=S)N(CC)CC
active: [1] 31.4 µM | [2] 5.26 µM | [3] 20 µM | [4] 1.67 µM | [5] 31.1 µM | [6] 30.6 µM | [7] 4.78 µM | [9] 2.81 µM | [10] 1.41 µM | [11] 1.76 µM | [12] 4.75 µM | [13] 2.03 µM | [15] 3.27 µM | [16] 1.56 µM | [17] 3.95 µM | [18] 13.5 µM | [19] 9.46 µM | [20] 9.96 µM
inactive: [8]

c1ccc2ncccc2c1
inactive: all assays above

Cn1c(=O)c2[nH]cnc2n(C)c1=O
not listed: [12]
inactive: all other assays above

CCCOc1ccc(S(=O)(=O)N2CCN(CC)CC2)cc1-c1nc2c(CC)n(Cc3ccccn3)nc2c(=O)[nH]1
not listed: [4]
inactive: all other assays above
